Data on 40 compounds can be found in PubChem BioAssay.

The structures appear in SMILES notation. Unmarked numbers belong to inactive results. Calls of active or inactive are those of the source. The rule behind the calls is not given here.

The inhibition is the change of the read-out against control, counted positive when it falls.

In the first assay the target is L-lactate dehydrogenase (Plasmodium falciparum (isolate CDC / Honduras)) (UniProt Q27743). In words: PfLDH activity inhibition – cell lysate, 3D7 strain, counter-screen for P. falciparum growth inhibition project (AID 2304).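 Note: 0% = vehicle and 100% = reference inhibitor.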 The conditions noted are these: P. falciparum 3D7 crude extract, LDH APAD/NBT absorbance; at 2 µM; active compounds read high. On the technique in general: The purpose of a counterscreen is to sort out artefacts and off-target activity.
Sequence of L-lactate dehydrogenase (Plasmodium falciparum (isolate CDC / Honduras)) (Q27743 whole entry, looked up): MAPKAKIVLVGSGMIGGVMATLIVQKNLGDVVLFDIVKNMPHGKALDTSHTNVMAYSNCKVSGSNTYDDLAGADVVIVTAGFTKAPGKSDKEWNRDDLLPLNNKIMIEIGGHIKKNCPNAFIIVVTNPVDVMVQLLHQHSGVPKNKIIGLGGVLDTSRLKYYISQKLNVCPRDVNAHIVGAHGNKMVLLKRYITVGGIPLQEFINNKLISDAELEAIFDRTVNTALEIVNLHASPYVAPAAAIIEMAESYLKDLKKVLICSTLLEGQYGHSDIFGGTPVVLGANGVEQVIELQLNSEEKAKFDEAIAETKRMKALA
Turning to `Clc1ccc2c(N3CCCNCC3)ccnc2c1`, the inhibition is -1%.
Regarding `Cc1ccc2c(NN=Cc3cccc(Cl)c3)cc(C)nc2c1`, the inhibition was -2%.
As to `COc1ccc2nccc([C@@H](O)CN3CCC(NCc4ccc5c(c4)N(C)C(=O)CO5)CC3)c2c1`, the inhibition is 6%.
With `COc1ccc(CC(=O)Nc2ccc(Nc3nc(C)cc(N4CCCC4)n3)cc2)cc1`, the inhibition was -1%.
Regarding `CCCc1ccc(S(=O)(=O)Nc2ccc3c(c2)CCC3)cc1`, the inhibition was 1%.
On the same count and under the same terms, as for `NC(=O)c1ccsc1NC(=O)CNC(c1ccc(F)cc1)c1cccs1` (stereo unspecified), the figure is -2%; as for `COc1ccc(S(=O)(=O)Nc2cc(Br)cc3c2OCCC3)cc1N1CCN(C(=O)C(Cl)(Cl)Cl)CC1`, -2%; as for `CN1CCN(c2ccc(Nc3c(C(N)=O)cnc4cc(-c5ccoc5)ccc34)cc2C(F)(F)F)CC1`, -9%.
In the case of `Cc1cc(N[C@@H](CC(C)C)C(=O)NCCOc2ccccc2)nc(Nc2ccccc2)n1`, the inhibition was -2%.
For `COc1cc(C(=O)NC2CCN(Cc3ccccc3)CC2)ccc1-c1nc2cc(Cl)c(Cl)cc2[nH]1`, the inhibition is 4%.
The same measure, in the same setting: the same measure for `CN(CCN)Cc1cccc(-c2ccc(-c3nc4ccc(C(F)(F)F)cc4[nH]3)s2)c1`: 5%; for `CCc1c[nH]c2c(N3CCCC3=O)cc(C(=O)N[C@@H](Cc3ccccc3)[C@H](O)CNC(C)(C)c3cccc(C(F)(F)F)c3)cc12`: 1%; for `CC(=O)Nc1cccc(C(=O)Nc2nc3ccc(-c4cc(=O)[nH]c(Nc5ccccc5Cl)n4)cc3[nH]2)c1`: 6%.
Take `Cc1nn(-c2ccccc2)c2sc(C(=O)N(CCCN(C)C)c3nc(-c4ccccc4)cs3)cc12`: the inhibition was -2%.
As for `COc1ccc(CNC(=O)C2Cc3ccccc3CN2Cc2ccc3ccccc3c2)cc1` (stereo unspecified), the inhibition is -8%.
On the same count and under the same terms, as for `c1cc(-c2ccc(CN3CCCCC3)cc2)cc(-c2nc3ccccc3[nH]2)c1`, the figure is 5%; as for `Cn1c2c(c3ccccc31)CN(CCC1(c3ccc(Cl)c(Cl)c3)CN(C(=O)Cc3ccccc3)CCO1)CC2` (stereo unspecified), 0%; as for `CN(C)CCCNCc1ccc(-c2ccc(C(F)(F)F)cc2)cc1`, -4%.
As to `CCCc1cc(OC)c(CC2c3cc(O)c(Cl)cc3CCN2C)cc1OC` (stereo unspecified), the inhibition was -5%.
On the same count and under the same terms, as for `c1ccc(Nc2nc(-c3ccccn3)cs2)nc1`, the figure is 2%; as for `N#Cc1ccc(NC(=O)c2ccc(Cc3ccc4c(c3)CCN(C3CCC3)CC4)cn2)cc1`, -4%.
Same read-out and setting: the same measure for `Cc1cccc2[nH]c(-c3ccc(-c4cccc(CN5CCC(N)C5)c4)s3)nc12` (stereo unspecified): 1%; for `COc1ccc2ncc(F)c(CCN3C[C@H](CNCc4ccc5ccccc5c4)[C@H](O)C3)c2n1`: -3%; for `Cn1nc(C(F)(F)F)c(-c2ccc(Br)cc2)c1NC(=O)Nc1ccc(F)cc1F`: 0%.
The same measure, in the same setting: the same measure for `CCOC(=O)N1CCN(CCCNc2c3ccccc3nc3ccccc23)CC1`: 2%.
In the case of `N#Cc1ccc2c(c1)CCN(CCC1CCC(NC(=O)Nc3ccnc4ccccc34)CC1)C2` (stereo unspecified), the inhibition is 2%.

System in another assay: not listed separately
The assay is described as follows: inhibition of 3D7 malaria parasite growth – strain 3D7 (AID 2306).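 Note: 0% = DMSO wells and 100% = chloroquine plus artemisinin control wells.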 The following applies: P. falciparum 3D7 erythrocytic growth, LDH absorbance, 72 h; at 2 µM; active compounds read high.
Regarding `CC(C)Nc1nc(NCCc2cnc[nH]2)nc(Nc2ccc(Oc3ccccc3)cc2)n1`, the growth inhibition was 95% (active).
Still for that read-out and setting: the same measure for `CN(C)CCCNCc1ccc(-c2ccc(F)c(Cl)c2)o1`: 93% (active); for `COc1ccccc1Cc1nc2ccccc2nc1SCC(=O)Nc1cccc(C(F)(F)F)c1`: 97% (active).
Turning to `CN1CCC(N2CCN(Cc3ccc(-c4ccc(-c5nc6ccccc6[nH]5)s4)cc3)CC2)CC1`, the growth inhibition was 101% (active).
On to `Cn1cnc2c(Nc3ccncc3)nc(-c3ccc(OC(F)(F)F)cc3)nc21`, for which the growth inhibition is 102% (active).
Regarding `CCc1cn2c3c(cc(C(=O)N[C@@H](Cc4ccccc4)[C@H](O)CNCC(C)C)cc13)N(C)S(=O)(=O)CC2`, the growth inhibition was 98% (active).
Take `O=C(/C=C/c1cccc(Cl)c1)Nc1ccc2nc(CN3CCCC3)ccc2c1`: the growth inhibition was 99% (active).
Same read-out and setting: the same measure for `O=C(C=Cc1ccc(Cl)c(Cl)c1)NCCCCCN1CCCC(CCCNC(=O)c2sc3ccccc3c2Cl)C1` (stereo unspecified): 88% (active); for `CC(=O)NCCNc1nccc(N2CCc3ncnc(Nc4ccc(OCc5cccc(F)c5)c(Cl)c4)c3C2)n1`: 100% (active); for `Cc1c(-c2cccc(CNCCc3ccc(Cl)cc3)c2)cnc(N)c1C`: 87% (active).
As for `CCCCn1c(Sc2ccc(C#N)c([N+](=O)[O-])c2)nnc1-c1cc(OC)cc(OC)c1`, the growth inhibition was 94% (active).
In the case of `Cc1cc(N2CCN(CC3CCCCC3)CC2)nc(Nc2ccc(Br)cc2)n1`, the growth inhibition is 91% (active).
`O=c1[nH]c(NCCCNCc2cc3c(Cl)cc(Cl)cc3[nH]2)nc2ccsc12`: the growth inhibition is 96% (active).
As to `Cc1cccc2[nH]c(-c3ccc(-c4cccc(NC(=O)c5ccncc5)c4)cc3)nc12`, the growth inhibition was 98% (active).
Take `Clc1ccc2c(N3CCCNCC3)ccnc2c1`: the growth inhibition is 100% (active).
As to `Cc1ccc2c(NN=Cc3cccc(Cl)c3)cc(C)nc2c1`, the growth inhibition was 96% (active).
In the case of `COc1ccc2nccc([C@@H](O)CN3CCC(NCc4ccc5c(c4)N(C)C(=O)CO5)CC3)c2c1`, the growth inhibition is 101% (active).
For the compound `COc1ccc(CC(=O)Nc2ccc(Nc3nc(C)cc(N4CCCC4)n3)cc2)cc1`, the growth inhibition was 101% (active).
Same read-out and setting: as for `CCCc1ccc(S(=O)(=O)Nc2ccc3c(c2)CCC3)cc1`, the figure is 96% (active); as for `NC(=O)c1ccsc1NC(=O)CNC(c1ccc(F)cc1)c1cccs1` (stereo unspecified), 92% (active).
Same read-out and setting: as for `COc1ccc(S(=O)(=O)Nc2cc(Br)cc3c2OCCC3)cc1N1CCN(C(=O)C(Cl)(Cl)Cl)CC1`, the figure is 90% (active); as for `CN1CCN(c2ccc(Nc3c(C(N)=O)cnc4cc(-c5ccoc5)ccc34)cc2C(F)(F)F)CC1`, 100% (active); as for `Cc1cc(N[C@@H](CC(C)C)C(=O)NCCOc2ccccc2)nc(Nc2ccccc2)n1`, 93% (active).
Same read-out and setting: as for `COc1cc(C(=O)NC2CCN(Cc3ccccc3)CC2)ccc1-c1nc2cc(Cl)c(Cl)cc2[nH]1`, the figure is 103% (active).
As for `CN(CCN)Cc1cccc(-c2ccc(-c3nc4ccc(C(F)(F)F)cc4[nH]3)s2)c1`, the growth inhibition was 100% (active).
As for `CCc1c[nH]c2c(N3CCCC3=O)cc(C(=O)N[C@@H](Cc3ccccc3)[C@H](O)CNC(C)(C)c3cccc(C(F)(F)F)c3)cc12`, the growth inhibition was 98% (active).
Consider `CC(=O)Nc1cccc(C(=O)Nc2nc3ccc(-c4cc(=O)[nH]c(Nc5ccccc5Cl)n4)cc3[nH]2)c1`, for which the growth inhibition is 99% (active).
Same read-out and setting: the same measure for `Cc1nn(-c2ccccc2)c2sc(C(=O)N(CCCN(C)C)c3nc(-c4ccccc4)cs3)cc12`: 95% (active); for `COc1ccc(CNC(=O)C2Cc3ccccc3CN2Cc2ccc3ccccc3c2)cc1` (stereo unspecified): 96% (active); for `c1cc(-c2ccc(CN3CCCCC3)cc2)cc(-c2nc3ccccc3[nH]2)c1`: 101% (active).
Same read-out and setting: as for `Cn1c2c(c3ccccc31)CN(CCC1(c3ccc(Cl)c(Cl)c3)CN(C(=O)Cc3ccccc3)CCO1)CC2` (stereo unspecified), the figure is 95% (active).
With `CN(C)CCCNCc1ccc(-c2ccc(C(F)(F)F)cc2)cc1`, the growth inhibition is 96% (active).
Turning to `CCCc1cc(OC)c(CC2c3cc(O)c(Cl)cc3CCN2C)cc1OC` (stereo unspecified), the growth inhibition was 100% (active).
The same measure, in the same setting: the same measure for `c1ccc(Nc2nc(-c3ccccn3)cs2)nc1`: 87% (active).
On the same count and under the same terms, the same measure for `N#Cc1ccc(NC(=O)c2ccc(Cc3ccc4c(c3)CCN(C3CCC3)CC4)cn2)cc1`: 91% (active); for `Cc1cccc2[nH]c(-c3ccc(-c4cccc(CN5CCC(N)C5)c4)s3)nc12` (stereo unspecified): 95% (active).
For the compound `COc1ccc2ncc(F)c(CCN3C[C@H](CNCc4ccc5ccccc5c4)[C@H](O)C3)c2n1`, the growth inhibition was 100% (active).
On the same count and under the same terms, the same measure for `Cn1nc(C(F)(F)F)c(-c2ccc(Br)cc2)c1NC(=O)Nc1ccc(F)cc1F`: 99% (active); for `CCOC(=O)N1CCN(CCCNc2c3ccccc3nc3ccccc23)CC1`: 90% (active); for `N#Cc1ccc2c(c1)CCN(CCC1CCC(NC(=O)Nc3ccnc4ccccc34)CC1)C2` (stereo unspecified): 104% (active).
